Many of the other results were omitted from the sample, so hits are more common in it than they were.
PI4K2A inh = qHTS for small molecular inhibitors of PI4K2A; Phosphatidylinositol 4-kinase type 2-alpha (Homo sapiens), Q9BTU6; purified PI4K2A, ADP-Glo luminescence, 1 h; stronger effect = lower value; activity change, negative = inhibition, % at 76.9 µM; hit rate 0.13% among 420,000; AID 1346378, 2018; in the data active = activity change below about -50%; inconclusive = mostly about -30% to -49%
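In this quantitative HTS, ADP production by PI4K2A was quantified luminescently after 1 h at ambient temperature; 100 microM adenosine served as plate-quality control.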
Tb PFK inh = qHTS Assay to Find Inhibitors of T. brucei phosphofructokinase. ATP-dependent 6-phosphofructokinase (Trypanosoma brucei brucei), O15648. T. brucei PFK, ADP-Glo luminescence. Potency, µM (doses to about 57.5 µM), usual class: inhibitors. hit rate 0.17% among 330,000. AID 485367, 2010; also: nearly all actives have a fitted effect of over 60% in size
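PFK 1.25 nM, F6P 0.5 mM, ATP 0.1 mM, 0.1 M TEA pH 8.0, 5 mM MgCl2, 0.01% Tween20, 0.1% BSA; 45 min RT. ADP-Glo readout. qHTS titration up to 57 uM; curves fitted, compounds curve-classed.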
Pin1 inhibitor = qHTS Assay to Find Inhibitors of Pin1. Potency, µM (top dose mostly 115 µM), most hits filed as inhibitors. Pin1 FP peptide displacement, HiFluor488, 10 min. hit rate 0.009% among 390,000; active = well fitted inhibition curve with a large enough effect in the polarisation, with a control signal flat, not every such curve was filed as active; inconclusive = small, poorly fitted or top-dose-only effect, or effect the other way, or a change in a side signal; inactive = no such curve, though single readings can be large or run the other way; the % refers to the polarisation
PGK inhibitor = qHTS Assay to Find Inhibitors of Phosphoglycerate Kinase. Phosphoglycerate kinase, glycosomal (Trypanosoma brucei brucei), P07378. Potency, µM (series often up to 57.5 µM), usual class: inhibitors. hit rate 0.043% among 380,000. PGK/GAPDH coupled, Kinase-Glo luminescence, 60 min; also: nearly all actives have a fitted effect of over 60% in size
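Recombinant glycosomal PGK reaction used 1,3-bisphosphoglycerate generated in-well by GAPDH (100nM final) in 100mM TEA pH 7.6, 5mM MgCl2, 0.01% Tween-20. After 60 minutes at room temperature, ATP was read by Kinase-Glo Plus luminescence end-point.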
PI5P4Ka inh = qHTS for Inhibitors of phosphatidylinositol 5-phosphate 4-kinase (PI5P4K) | PI5P4Kalpha enzyme, ADP-Glo luminescence, 60 min; stronger effect = lower value | Phosphatidylinositol 5-phosphate 4-kinase type-2 alpha (Homo sapiens), P48426 | AID 652105, 2013 | hit rate 1.2% among 330,000 | max response, %; active = max response of -50% or lower; inconclusive = between -30% and -50%; inactive = -30% or higher; also: value at the top dose of about 77 µM
Target sequence (P48426 whole entry, looked up): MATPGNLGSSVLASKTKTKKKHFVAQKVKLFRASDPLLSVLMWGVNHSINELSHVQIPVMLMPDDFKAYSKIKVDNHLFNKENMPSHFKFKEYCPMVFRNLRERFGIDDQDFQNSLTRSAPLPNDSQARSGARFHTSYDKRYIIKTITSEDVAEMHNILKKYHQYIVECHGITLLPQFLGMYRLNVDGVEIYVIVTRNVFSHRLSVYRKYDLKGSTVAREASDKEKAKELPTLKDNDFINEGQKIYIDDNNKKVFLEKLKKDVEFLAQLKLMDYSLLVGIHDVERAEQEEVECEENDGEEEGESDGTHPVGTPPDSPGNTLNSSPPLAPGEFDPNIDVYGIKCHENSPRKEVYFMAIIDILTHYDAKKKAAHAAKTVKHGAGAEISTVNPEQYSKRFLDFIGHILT
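Human PI5P4Kalpha with substrate in 0.038 M HEPES pH 7.4, 0.28 mM EGTA, 0.1% CHAPS, 5% DMSO; reaction started with 5 microM ATP (final), 60 min at room temperature. ADP formed read by ADP-Glo luminescence.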
ADP-Glo counter = qHTS for Inhibitors of PI5P4K: ADP-Glo counter assay. shares compounds with PI5P4Ka inh. ADP-Glo detection counter-screen, luciferase luminescence, no enzyme. Potency, µM (series often up to 76.9 µM), usual class: inhibitors. 1,100 tested, under 10 active. AID 743285, 2014
Numbers stand for hits; n = inactive; u = inconclusive; x = not tested or not shown; [ ] = remark or other dose. Unless noted, calls follow the shape of the dose curve; as a rule, active = well fitted curve in the direction sought with a large enough effect; inconclusive = small, poorly fitted or top-dose-only effect, or another doubt; inactive = no such curve, though single readings can be large; an effect the other way counts as inactive or inconclusive.

SMILES | PI4K2A inh | Tb PFK inh | Pin1 inhibitor | PGK inhibitor | PI5P4Ka inh | ADP-Glo counter
CCN(CC)C(=O)COC(=O)c1cc(-c2ccco2)nc2ccccc12 | n | n | u | n | -68.5 | n
Nc1ncnc2c1ncn2C1O[C@H](CO)[C@@H](O)[C@@H]1O (stereo not given in full) | n | n | n | n | n | x
Cn1c(SCC(=O)NC(=O)NCc2ccco2)nnc1-c1ccccc1 | n | u | u | n | -56.3 | n
CCN(CC(=O)Nc1ccc(OC)cc1)C(=O)c1ccc([N+](=O)[O-])cc1 | n | n | n | n | -64 | n
CCC(=O)Oc1ccc(C(=O)Nc2c[nH]c(=O)[nH]c2=O)cc1 | n | n | n | n | -52.8 | n
COc1ccccc1CNc1nc(NCc2cccc(OC)c2OC)c2sccc2n1 | n | x | x | x | x | n
CC(C)Oc1cccc(-c2n[nH]c(=S)n2N=Cc2ccc(O)cc2O)c1 | n | x | x | x | x | x
CCN(CC(=O)Nc1ccc(OC)cc1)C(=O)c1ccc2ccccc2c1 | n | n | n | n | n | x
Nc1nc(N)c2cc(S(=O)(=O)c3cccc(C(F)(F)F)c3)ccc2n1 | n | x | x | n | -54.1 | n
Cc1cc(/C=N/NC(=O)C(O)(c2ccccc2)c2ccccc2)c(C)n1-c1ccc(C(=O)O)cc1 | n | n | n | n | n | x
CCCCC1Cc2[nH][nH]c(=O)c2C(c2ccc(F)cc2)O1 (stereo not given) | n | x | x | x | -50.6 | n
COc1cccc(C2c3c(ncn(-c4ccccn4)c3=N)Oc3ccc4ccccc4c32)c1 (stereo not given) | x | x | n | x | x | x
CCCCn1c(N)c(N(CCOC)C(=O)c2cc(-c3ccccc3)nc3ccccc23)c(=O)[nH]c1=O | n | n | n | n | n | x
CCCn1c(N)c(N(CCOC)C(=O)c2cc(-c3ccco3)nc3ccccc23)c(=O)[nH]c1=O | n | n | n | n | -52.1 | n
Cc1cccc(C)c1N1C(=O)[C@@H]2C(c3ccccc3Cl)=NO[C@@H]2C1=O | n | n | n | n | n | x
COc1cccc(CNc2nc(NC(C)C)nc3ccsc23)c1 | n | x | x | x | x | n
Cc1ccc(N=c2oc3cc(O)ccc3cc2C(N)=O)cc1 | n | n | u | n | -52 | n
CC1(OC(=O)CCc2ccccc2)C(=O)C=C2C=C(c3ccc(C#N)cc3)N(Cc3ccco3)C=C2C1=O (stereo not given) | n | n | n | n | -53 | n
Oc1ccccc1C=Nc1cccc2ccccc12 | n | n | n | n | n | x
CCOC(=O)C1CCCN(C(=O)c2cc(-c3ccco3)nc3ccccc23)C1 (stereo not given) | u | n | x | u | -84.5 | n
O=C(NCC1CCCCC1)c1cccc([N+](=O)[O-])c1 | n | n | n | n | -62.2 | n
O=C(CSc1nnc(-c2ccc(OC(F)F)cc2)o1)NC(=O)NCc1ccco1 | n | n | n | n | -54.1 | n
Cc1ccsc1C(=O)Nc1ccc(C(=O)O)cc1 | -74.0 | n | n | n | n | x
COc1ccc2[nH]c(=O)c(CN(Cc3cccs3)C(=S)Nc3ccccc3)cc2c1 | x | n | x | x | x | x
Cn1nnnc1Sc1ncnc2scc(-c3ccccc3C(F)(F)F)c12 | n | u | n | n | x | n
COc1ccc(C(=O)NCCSc2ccccc2)cc1OC | n | n | n | n | -87.2 | n
CCN(CC)CC(=O)Oc1ccc(NC(C)=O)cc1 | n | x | x | x | x | x
O=C(Cc1ccccc1)N[C@@H](Cc1ccccc1)C(=O)O | n | n | n | n | n | x
CS(=O)(=O)Nc1ccc(C2=NN(C(=O)c3ccco3)C(c3ccc(F)cc3)C2)cc1 (stereo not given) | n | n | n | n | -56 | n
COc1ccccc1CNc1nc(NC(C)C)nc2cc(-c3ccccc3)sc12 | n | x | x | x | x | n

High-throughput results (PubChem)
